Assay outcomes (PubChem)
TEAD-YAP block – TEAD-YAP interaction inhibition, primary screen, TEAD-YAP interaction inhibitor project, luminescence, HEK-TIYL cells. TEAD-Gal4/YAP UAS-luciferase luminescence. inhibition, % at 9.12 µM. 640,000 compounds, 1.4% hits. AID 1259422, 2018; in the data active = inhibition above about 32%;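 note: 0% = median of test compound wells and 100% = reference inhibitor wells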
FBW7 activator – FBW7 E3 ligase activators, primary screen, biochemical, AlphaScreen, human; AlphaScreen FBW7–phospho-cyclin E peptide binding, activator screen; F-box/WD repeat-containing protein 7 (Homo sapiens), Q969H0; normalized activity (activation), % at 26.1 µM; 650,000 compounds, 0.13% hits; AID 1259310, 2017; in the data active = normalized activity above about 1.9%;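 note: purified mutant Fbw7 with reduced substrate affinity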
GPR151 ag – activators of human GPR151, primary screen, cell-based, PathHunter beta-arrestin, luminescence | G-protein coupled receptor 151 (Homo sapiens), Q8TDV0 | PathHunter beta-arrestin GPR151 cells | activation, % at 11.2 µM | 650,000 compounds, 1% hits; in the data active = activation above about 4.9%;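 note: 0% = median of compound wells and 100% = cells with positive control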
MITF primary – MITF inhibitors, primary screen, biochemical, AlphaScreen, human. Microphthalmia-associated transcription factor (Homo sapiens), O75030. AlphaScreen MITF homodimerization, bead proximity signal. 650,000 compounds, 0.91% hits. inhibition, % at 2.6 µM; in the data active = inhibition above about 50%;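 note: 0% = vehicle wells with protein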
GPR151 confirm – GPR151 activators, triplicate retest, confirmation, cell-based, PathHunter beta-arrestin, luminescence. GPR151 PathHunter beta-arrestin cells, 90 min; % of EA-reagent control over plate median. shares compounds with GPR151 ag. AID 1508609, 2020. 6,700 tested, under 10 active. activation, % at 11.2 µM;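 active = mean percent activation across replicates above the confirmation screen cutoff of 4.91%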
GPR119 counter – GPR119 activators in beta-arrestin cells, counter-screen for GPR151 activator project, cell-based, PathHunter beta-arrestin, luminescence, triplicate; shares compounds with GPR151 ag; 90 min; 0 = compound-well median, 100 = enzyme-acceptor control; activation, % at 11.2 µM; 6,700 compounds, 0.3% hits; AID 1508611, 2020;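 active = mean percent activation in the counterscreen above 29.09%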;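 note: counterscreen on off-target GPR119 to flag nonselective hits from the GPR151 activator screen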
Target sequence (Q8TDV5 whole entry, looked up): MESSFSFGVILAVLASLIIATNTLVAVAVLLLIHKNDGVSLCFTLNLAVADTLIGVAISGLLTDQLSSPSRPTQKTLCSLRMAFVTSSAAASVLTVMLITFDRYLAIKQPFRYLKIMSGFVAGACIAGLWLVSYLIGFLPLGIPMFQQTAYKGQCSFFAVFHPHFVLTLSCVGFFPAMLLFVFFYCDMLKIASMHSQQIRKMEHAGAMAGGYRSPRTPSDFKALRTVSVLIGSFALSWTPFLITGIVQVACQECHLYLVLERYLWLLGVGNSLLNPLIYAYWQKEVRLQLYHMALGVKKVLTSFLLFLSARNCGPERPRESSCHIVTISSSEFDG
* = called active by the depositor; / = no result given; ! = not confirmed by another sample. Compounds with a hit are over-represented: about 3.5% of the library has one in this group of screens.

SMILES	TEAD-YAP block	FBW7 activator	GPR151 ag	MITF primary	GPR151 confirm	GPR119 counter
O=C(Nc1ccc(F)cc1)Nc1nnc(COc2ccc(Br)cc2)s1	-1	0	-1	-2	/	/
Cc1ccc2c(c1)CN(CC(=O)NCc1cc(-c3ccccc3)n[nH]1)CC(C)O2 (configuration not stated)	-2	0	5.2*	6	1	7
COC(=O)C1=NNC2C(=O)N(c3ccc(OC)cc3)C(=O)C12 (configuration not stated)	8	0	6.1*	18	0	8
COc1ccc(/C=N/NC(=O)CNc2ccc(C)cc2)cc1I	-10	0	0	-2	/	/
CC/C(C)=N/NC(=O)C(C)Oc1ccc(Cl)cc1C (configuration not stated)	-1	0	0	9	/	/
CC(=O)NS(=O)(=O)c1ccc(NC(=O)Nc2ccc(Cl)cc2)cc1	2	0	7.4*	0	-1	-3
CC(C)C(NC(=O)C1CCOC1)c1nnc2n1CCN(C(=O)Cc1ccccc1F)CC2 (configuration not stated)	-5	0	3	-11	/	/
COc1ccc(NC(=O)c2cc3cc(Cl)ccc3oc2=O)cc1	-4	0	6.3*	-2	0	15
Nc1cccc(-c2ncc(C(=O)NCCc3ccc(O)cc3)s2)c1	14	0	5.5*	0	0	-1
CCC(C(=O)Nc1ccc(F)cc1)n1c2ccccc2c2nc(=O)cc(C)n21 (configuration not stated)	5	0	5.3*	11	0	0
CCOC(=O)N1CCN(C(=S)Nc2cc(OC)ccc2OC)CC1	7	0	5.2*	10	0	1
CCCCOc1nc2ccccc2nc1C(C#N)C(=O)OCC (configuration not stated)	-7	0	5.3*	-13	0	-4
CCOC(=O)N1N=C(c2ccc(CC)cc2)CC1(O)C(F)(F)F (configuration not stated)	9	0	0	-5	/	/
O=C1CSC2(CCCCCC2)N1Nc1ccccc1	-4	1	-1	3	/	/
COc1ccc2cc(CCNC(=O)/C=C\c3ccc4c(c3)OCO4)c(=O)[nH]c2c1	8	0	12*	7	0	2
CCC(=O)N1CCN=C1SCc1cccc(Cl)c1	-3	0	-1	-5	/	/
O=C1CCC([N+](=O)[O-])C(c2ccc3c(c2)OCO3)N1 (configuration not stated)	-2	0	7.7*	-6	0	13
CC1CCc2sc(NC(=O)c3ccc([N+](=O)[O-])cc3)c(C(N)=O)c2C1 (configuration not stated)	-3	0	0	6	/	/
O=C(OC1CCOC1=O)c1ccc(S(=O)(=O)N2CCCC2)cc1 (configuration not stated)	-9	0	-2	0	/	/
O=C(c1nc(-c2cccnc2)no1)N1CCN(c2ccccn2)CC1	4	0	-2	0	/	/
COc1cc2nc(Nc3ccncc3)nc(Nc3ccc(N4CCOCC4)cc3)c2cc1OC	-7	0	6.6*	18	0	-2
CN(C)C(=O)CN1C(=O)NC(C)(c2ccc(Cl)cc2Cl)C1=O (configuration not stated)	4	0	1	4	/	/
O=C(COc1ccc(Cl)cc1Cl)Nc1cc(-c2ccccc2)nn1CCO	4	0	5.9*	4	0	10
O=C(NCCn1cc(SCC(=O)N2CCN(c3ccccc3)CC2)c2ccccc21)c1ccc(F)cc1	1	0	0	7	/	/
CCOc1ccccc1N1CCN(C(=O)Nc2ccc(OC)c(OC)c2)CC1	-1	0	7.8*	-2	-1	-18
SMILES	TEAD-YAP block	FBW7 activator	GPR151 ag	MITF primary	GPR151 confirm	GPR119 counter
COCCCNc1nc(-c2ccccc2F)nc2ccccc12	11	0	6.3*	-32	-1	-14
Cc1cccc(C(=O)NC(c2n[nH]c(=S)n2C)C(C)C)c1 (configuration not stated)	7	1	0	5	/	/
O=C(CCCC(=O)OCC(=O)c1ccc(Cl)c([N+](=O)[O-])c1)Nc1ccccc1Cl	3	0	5.1*	-1	0	6
CCc1ccc(OCC(=O)NCc2ccccc2OC)cc1	3	0	5.1*	8	-1	-5
O=C(CN1CCN(S(=O)(=O)c2ccccc2)CC1)c1ccco1	6	0	-1	11	/	/
O=C(NCc1cccnc1)c1ccnc(Nc2nccc3ccccc23)c1	1	0	-1	-4	/	/
N#C/C(=C/Nc1ccc(F)c([N+](=O)[O-])c1)c1nc(-c2ccccc2)cs1	7	0	3	11	/	/
CCC(Sc1nc(NCCc2ccccc2)c2ccccc2n1)C(=O)N1CCOCC1 (configuration not stated)	7	0	1	6	/	/
COC1CCN(c2nc3nonc3nc2NCc2cccs2)CC1	-27	0	8.8*	6	1	2
Cc1ccc(C2Nn3c(C)nnc3SC2C(=O)N2CCCCCC2)cc1 (configuration not stated)	-8	1	6.4*	10	0	7
N#Cc1cc2cc3c(cc2nc1SCC(=O)Nc1ccccc1)OCO3	-3	0	0	31	/	/
CCC(=O)Nc1sc2c(c1C(=O)Nc1ccccc1C(=O)OC)CCC(C(C)(C)C)C2 (configuration not stated)	-1	0	5.2*	1	-1	-12
NC(=O)c1c(NC(=O)c2ccccc2)sc2c1CCCCC2	-12	0	1	12	/	/
COc1cc(-c2cn[nH]c2)cc2c(=O)[nH]c(Cc3cccc(NC(=O)C(C)C)c3)nc12	-5	1	0	10	/	/
CC(=O)Nc1ccc(S(=O)(=O)N2CCCCC2C)cc1 (configuration not stated)	3	0	-1	11	/	/
CC(C)(C)C(=O)NC1(C(F)(F)F)NC(=O)N(c2ccccc2F)C1=O (configuration not stated)	-1	0	6.6*	-11	1	10
CCN(CC)CCOc1ccc2c(c1)C(=O)c1cc(OCCN(CC)CC)ccc1-2	50*	0	15*	8	-1	-3
Cc1ccc(-c2c(Nc3ccc(C)c(F)c3)c(=O)c2=O)cc1	9	0	0	9	/	/
COc1ccc(-c2[nH]nc3c2C(c2c[nH]c4ccccc24)C(C#N)=C(N)O3)cc1OC (configuration not stated)	21	0	6.4*	29	1	3
CCOC(=O)C[n+]1c(C)sc2ccc(OC)cc21	21	0	6.1*	-5	0	0
FC(F)(F)c1cccc(CNc2ccnc(NCCN3CCOCC3)n2)c1	24	0	2	6	/	/
